The results in this text go back to PubChem BioAssay (NCI).

Compounds without any hit were thinned out: in the full panel of roughly 83,000, 20% have a hit.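 Results are percent growth after 48 hours of single-concentration exposure. 100 means growth as in untreated cells, lower positive values show inhibition; negative values down to -100 show cell death.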 Unmarked numbers belong to inactive results. Activity calls are given as the source filed them. Rule for the calls: active = growth percent below 10; inactive = the rest.

What all share (test): NCI-60 one-dose screen, 48 h (100 = growth as untreated, 0 = no growth, -100 = all killed)
For one assay, the system named is HCT-15 colon. As to conditions: 10 µM unless noted.
Another assay has as its system HT29 colon. The conditions noted are these: 10 µM unless noted.
The next assay concerns SNB-75 CNS. As to conditions: 10 µM unless noted.
The subject of another assay is SNB-19 CNS. As to conditions: 10 µM unless noted.
For a further assay, the system named is U251 CNS. As to conditions: 10 µM unless noted.
A further assay relates to PC-3 prostate. The conditions noted are these: 10 µM unless noted.
The next assay has as its system SK-MEL-5 melanoma. As to conditions: 10 µM unless noted.
For a further assay, the system named is UACC-62 melanoma. The conditions noted are these: 10 µM unless noted.
Another assay relates to LOX IMVI melanoma. As to conditions: 10 µM unless noted.
A further assay concerns SK-MEL-28 melanoma. The conditions noted are these: 10 µM unless noted.
The next assay deals with SK-MEL-2 melanoma. As to conditions: 10 µM unless noted.
The test system of another assay is EKVX NSCLC. The conditions noted are these: 10 µM unless noted.
The next assay has as its system SN12C renal. The conditions noted are these: 10 µM unless noted.
In another assay the test system is UO-31 renal. The conditions noted are these: 10 µM unless noted.
In the next assay the test system is TK-10 renal. As to conditions: 10 µM unless noted.
In a further assay the test system is ACHN renal. As to conditions: 10 µM unless noted.
In a further assay the test system is CAKI-1 renal. The conditions noted are these: 10 µM.
In the next assay the test system is A498 renal. As to conditions: 10 µM unless noted.
A further assay relates to CCRF-CEM leukemia. The conditions noted are these: 10 µM unless noted.
The next assay relates to MOLT-4 leukemia. The conditions noted are these: 10 µM unless noted.

For `CN1C(=O)N(C)C2Nn3c(s/c(=C\c4ccccn4)c3=O)=NC21` (stereo not given), the growth with HCT-15 colon is 99.9%; in the assay on HT29 colon, 110%; in the assay on SNB-75 CNS, 105%; with SNB-19 CNS it was 100%; in the assay on U251 CNS, 105%; with PC-3 prostate, 99.1%. Further, the growth in the assay on SK-MEL-5 melanoma is 102%; with UACC-62 melanoma, 90.6%; in the assay on LOX IMVI melanoma, 99.6%; in the assay on SK-MEL-28 melanoma it was 104%; in the assay on SK-MEL-2 melanoma, 102%; with EKVX NSCLC it was 99.7%. Besides, the growth in the assay on SN12C renal was 104%; in the assay on UO-31 renal it was 88.1%; in the assay on TK-10 renal it was 111%; in the assay on ACHN renal, 100%; in the assay on CAKI-1 renal, 97.1%; with A498 renal, 105%. For the same molecule, the growth in the assay on CCRF-CEM leukemia was 102%; with MOLT-4 leukemia, 110%.

With `COC(=O)Nc1ccc(-c2nc(-c3cccc(O)c3)c(-c3ccnc(Br)c3)[nH]2)cc1`, the growth in the assay with HCT-15 colon was 51%; in the assay on HT29 colon, 73.7%; with SNB-75 CNS it was 3.12% (active); in the assay with SNB-19 CNS, 56.2%; with U251 CNS it was 47%; with PC-3 prostate, 23.7%. Also, the growth in the assay with SK-MEL-5 melanoma was 61.2%; in the assay on UACC-62 melanoma it was 23.7%; in the assay on LOX IMVI melanoma, 38%; in the assay with SK-MEL-28 melanoma, 58.7%; with SK-MEL-2 melanoma, 77.8%; in the assay with EKVX NSCLC, 68.5%. In addition, the growth in the assay with SN12C renal is 60.4%; with UO-31 renal it was 42.9%; in the assay with TK-10 renal, 73.5%; in the assay with ACHN renal, 60.4%; in the assay with CAKI-1 renal it was 45.6%; in the assay on A498 renal, 73.4%. The growth with CCRF-CEM leukemia was 22.8%; with MOLT-4 leukemia it was 21.5%.

`O=C(Cn1cc(CN2C(=O)c3ccc([N+](=O)[O-])cc3C2=O)nn1)Nc1ccccc1Br`: the growth in the assay with HCT-15 colon is 102%; in the assay with HT29 colon, 112%; in the assay on SNB-75 CNS, 87.5%; in the assay on SNB-19 CNS it was 102%; in the assay with U251 CNS it was 109%; with PC-3 prostate, 102%. In addition, the growth with SK-MEL-5 melanoma is 104%; in the assay with UACC-62 melanoma, 90.7%; in the assay on LOX IMVI melanoma, 116%; in the assay on SK-MEL-28 melanoma it was 108%; in the assay with SK-MEL-2 melanoma, 114%; in the assay with EKVX NSCLC, 105%. Also, the growth in the assay with SN12C renal was 103%; in the assay with UO-31 renal it was 88.1%; with TK-10 renal it was 104%; with ACHN renal it was 108%; in the assay with CAKI-1 renal, 103%; with A498 renal, 101%. In addition, the figures for the growth in the assay with CCRF-CEM leukemia and in the assay with MOLT-4 leukemia were 95.1% and 105%, respectively.

With `CCOC(=O)c1nn(-c2ccc(C)cc2)c(=O)c2c(N)c(C#N)c(-c3ccc(OC)cc3)cc12`, the growth was 99.2% with HCT-15 colon; 99.4% with HT29 colon; 67.3% in the assay with SNB-75 CNS; 91.3% in the assay on SNB-19 CNS; 103% in the assay on U251 CNS; 94.8% with PC-3 prostate. The growth was 99.9% in the assay with SK-MEL-5 melanoma; 94.9% in the assay with UACC-62 melanoma; 95.5% with LOX IMVI melanoma; 100% with SK-MEL-28 melanoma; 95.1% in the assay on SK-MEL-2 melanoma; 84.7% in the assay on EKVX NSCLC. For the same molecule, the growth was 85.6% in the assay with SN12C renal; 80.5% in the assay with UO-31 renal; 125% in the assay with TK-10 renal; 93.6% with ACHN renal; 92% in the assay with CAKI-1 renal; 118% with A498 renal. Moreover, the results for the growth in the assay with CCRF-CEM leukemia and in the assay on MOLT-4 leukemia were 103% and 114%, respectively.

For `CN(c1ccc(Cl)cc1)S(=O)(=O)c1ccc(-c2cnc(C3CC3)o2)cc1`, the growth with HCT-15 colon was 15.6%; in the assay on HT29 colon, 15%; in the assay with SNB-75 CNS, 43%; in the assay with SNB-19 CNS, 44.4%; in the assay with U251 CNS it was 32.3%; in the assay on PC-3 prostate, 22.3%. In addition, the growth was 10.2% in the assay with SK-MEL-5 melanoma; 37.3% in the assay on UACC-62 melanoma; 12.9% with LOX IMVI melanoma; 65.2% in the assay on SK-MEL-28 melanoma; 63.7% with SK-MEL-2 melanoma; 47% in the assay with EKVX NSCLC. Besides, the growth with SN12C renal is 29.8%; in the assay with UO-31 renal it was 47.3%; in the assay on TK-10 renal, 75.8%; in the assay with ACHN renal, 33.6%; with CAKI-1 renal, 5.6% (active); in the assay with A498 renal it was 12.8%. In addition, the growth with CCRF-CEM leukemia was 17.1%; with MOLT-4 leukemia, 16.8%.

As to `CC(=O)Nc1ccc(NC(=O)Nc2cccc(-c3nc(-c4ccc(NC(=O)c5cccs5)cc4Cl)no3)c2)cc1C(F)(F)F`, the growth in the assay with HCT-15 colon is 20.2%; in the assay with HT29 colon it was -36.4% (active); with SNB-75 CNS, -73.2% (active); with SNB-19 CNS it was -33.7% (active); with U251 CNS, -57.4% (active); in the assay on PC-3 prostate it was -64.5% (active). The growth with SK-MEL-5 melanoma was -77.8% (active); in the assay with UACC-62 melanoma it was -82.4% (active); with LOX IMVI melanoma it was -88% (active); in the assay with SK-MEL-28 melanoma, -90.1% (active); in the assay on SK-MEL-2 melanoma, -61.4% (active); in the assay with EKVX NSCLC, -35.9% (active). The growth in the assay with SN12C renal was -64.5% (active); in the assay on UO-31 renal it was 14.4%; in the assay on TK-10 renal, -32.7% (active); in the assay on ACHN renal, 3.84% (active); in the assay with CAKI-1 renal it was -73.2% (active); in the assay with A498 renal, -87.9% (active). Also, the growth with CCRF-CEM leukemia is 6.64% (active); with MOLT-4 leukemia, -0.998% (active).

Take `COc1ccc(Cn2cc3c(c2-c2ccccc2)CCCc2cnoc2-3)cc1[N+](=O)[O-]`: the growth was 27.3% with HCT-15 colon; 40.8% with HT29 colon; 55.8% with SNB-75 CNS; 75.6% in the assay on SNB-19 CNS; 77.5% in the assay on U251 CNS; 69.5% in the assay with PC-3 prostate. Further, the growth in the assay on SK-MEL-5 melanoma is 71.5%; in the assay with UACC-62 melanoma it was 52.1%; in the assay with LOX IMVI melanoma, 87.8%; in the assay on SK-MEL-28 melanoma, 76.9%; in the assay with SK-MEL-2 melanoma, 60.4%; in the assay with EKVX NSCLC it was 78.9%. Moreover, the growth in the assay with SN12C renal was 82.2%; in the assay with UO-31 renal it was 55.5%; in the assay on TK-10 renal, 109%; in the assay with ACHN renal it was 87.1%; with CAKI-1 renal, 50.5%; in the assay on A498 renal it was 66.8%. In addition, the growth is 52.6% in the assay on CCRF-CEM leukemia and 47% with MOLT-4 leukemia.

On to `O=C(CN1CCN(c2cc(=O)n(-c3ccccc3)c3ccccc23)CC1)Nc1ccc([N+](=O)[O-])cc1`, for which the growth with HCT-15 colon was 95.1%; in the assay with HT29 colon, 105%; in the assay with SNB-75 CNS, 88%; with SNB-19 CNS, 87.1%; in the assay with U251 CNS, 93.9%; in the assay on PC-3 prostate, 84.7%. Also, the growth is 74.1% with SK-MEL-5 melanoma; 63.4% in the assay on UACC-62 melanoma; 89.3% in the assay with LOX IMVI melanoma; 101% with SK-MEL-28 melanoma; 101% with SK-MEL-2 melanoma; 88.7% in the assay with EKVX NSCLC. The growth in the assay on SN12C renal is 87.2%; with UO-31 renal it was 62%; in the assay with TK-10 renal, 93.3%; with ACHN renal, 87%; in the assay with CAKI-1 renal it was 98.1%; in the assay on A498 renal, 88.2%. Also, the growth is 98% with CCRF-CEM leukemia and 90% with MOLT-4 leukemia.
